Reference: PubChem BioAssay AID602163 (The Scripps Research Institute Molecular Screening Center, 2012)
The whole screen tested about 360,000 compounds, of which about 1,100 (0.31%) were called active. Only a selection was taken, and actives are over-represented in it overall. A number with no mark means an inactive call. Rule as the data show it: active = activation above about 7.5%; inactive = the rest.

system: Methionine sulfoxide reductase A (Bos taurus); assay: bovine MsrA enzyme activators, primary screen, biochemical, absorbance, HTS (AID 602163); conditions: purified bovine MsrA, absorbance read-out; at 10.6 µM; active compounds read high;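 also: 0% = vehicle and 100% = reference activator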

Structure (SMILES) | activation
O=C(O)C1OC(C(=O)O)C2C1C(F)(F)C2(F)F (stereo unspecified) | 0.7%
COC(=O)C1CCN(C(=O)COC(=O)c2cc(S(=O)(=O)N3CCOCC3)ccc2C)CC1 | -0.23%
Fc1ccccc1COc1ccccc1CNCc1ccncc1 | -0.5%
FC(F)(F)C1CCCN(c2nsc3ccccc23)C1 (stereo unspecified) | 13% (active)
O=C(NC1CCCC1)C1c2ccccc2OCC(=O)N1Cc1ccccc1 (stereo unspecified) | -2.39%
COc1cc(OC)c(C(=O)NCc2ccc3c(c2)OCO3)cc1OC | 9.15% (active)
COc1ccc(C(=O)OCC(=O)c2ccc(C)c(S(=O)(=O)N3CCOCC3)c2)cc1OC | -4.43%
CCOC(=O)[C@H]1Nc2ccc(Cl)cc2[C@@H]2[C@H]1C1CC(c3ccccc31)N2C(=O)OCc1ccccc1 (stereo partly specified) | -4.81%
C=C(C)C1CC=C(C)/C(=N\NC(=O)CNc2ccccc2OC)C1 (stereo unspecified) | -4.34%
CCOC(=O)C(C)n1cnc2c(nnn2-c2cccc(OC)c2)c1=O (stereo unspecified) | -0.63%
O=C(O)C1CCCCC1C(=O)Nc1ccc(Cl)cc1 (stereo unspecified) | 9.28% (active)
O=c1onc(-c2cccs2)n1Cc1ccccc1 | -2.25%
CCOc1ccc2[nH]c(=O)c(CN(CCCO)C(C)=O)cc2c1 | -0.13%
CCCN(CC(=O)Nc1ccccc1C)C(=O)c1cc(=O)[nH]c2ccccc12 | -8.69%
c1ccc(CNCc2ccc(CNCc3ccccc3)cc2)cc1 | -4.45%
O=C(c1ccco1)N1CCN(CCOc2ccccc2)CC1 | -3.77%
CCCCCCNC(=O)CSc1nccn1Cc1ccccc1 | -3.24%
COc1cccc(CNCCc2c[nH]c3ccccc23)c1OCc1ccccc1F | 7.97% (active)
CSc1ccc(CN(C)CC(=O)NCc2ccc(F)cc2)cc1 | -2.54%
Cn1nnnc1SCC(=O)N1CCN(Cc2ccccc2)CC1 | 10.8% (active)
COc1ccc(NC(=O)CSc2nnnn2-c2cccc(OC)c2)cc1 | -2.59%
CN(C)S(=O)(=O)c1ccc(NC(=O)COC(=O)c2n[nH]c3ccccc23)cc1 | 14.2% (active)
S=c1[nH]nc(Nc2ccccc2)s1 | 3.66%

Structure (SMILES) | activation
COc1ccc(S(=O)(=O)N(C)C)cc1NC(=O)COC(=O)c1n[nH]c2ccccc12 | -0.9%
C=CCn1c(SCC(=O)c2c(N)n(C)c(=O)n(C)c2=O)nc2sc(CC)cc2c1=O | 8.63% (active)
Cc1ccc2c(CC(=O)NCc3cccs3)coc2c1 | -2.6%
O=C(Cc1ccc(F)cc1)NC1CCCC1 | -5.09%
COc1ccc(CCNC(=O)CN2CCC(n3nnc4cc(F)ccc43)CC2)cc1OC | -2.2%
COc1ccc(NC(=O)NCc2ccc3c(c2)OCO3)c(OC)c1 | -3.53%
Cc1ccc(C)c(NC(=O)CSc2nnc(Cc3cccn3C)n2-c2ccc(F)cc2)c1 | 9.61% (active)
COc1ccc([C@H]2N[C@]3(CCCN(CC4CCCCC4)C3=O)[C@H]3C(=O)N(C)C(=O)[C@@H]23)cc1 | -4.49%
COc1cc(C(=O)OCCCN2CCOCC2)cc(OC)c1OC | -0.8%
CN1CCN(Cc2c(C(=O)N3CCc4ccccc4C3)nc3ccc(Cl)cn23)CC1 | -13%
CN1C(=O)c2ccccc2C(C(=O)NCCCN2CCCC2)C1c1c[nH]c2ccccc12 (stereo unspecified) | -1.12%
CC[C@]1(O)C[C@@H]2CN(CCc3c([nH]c4ccccc34)[C@@](C(=O)OC)(c3cc4c(cc3OC)N(C)[C@H]3[C@@](O)(C(=O)OC)[C@H](OC(C)=O)[C@]5(CC)C=CCN6CC[C@]43[C@@H]65)C2)C1 | -0.23%
CCOC(=O)c1cc(-c2sc(NC(=O)c3ccccc3)nc2C)n(CCO)n1 | -3.15%
COc1ccc(C(=O)NCC2CCCO2)cc1S(=O)(=O)NCc1ccc(Cl)cc1 (stereo unspecified) | -6%
COC(=O)C1(O)CC(C(C)C)=NN1C(=O)c1ccc(Cl)cc1 (stereo unspecified) | -2.59%
CCS(=O)(=O)c1ccc2c(c1)N(S(=O)(=O)c1ccccc1)CC(C(=O)O)O2 (stereo unspecified) | -3.49%
C/C=C/C(=O)OCC(=O)Nc1ccc(F)cc1Cl | -7.53%
CCOc1ccccc1NC(=O)C1CCCN(C(=O)Nc2ccccc2)C1 (stereo unspecified) | -2.87%
COc1ccc(C(CNC(=O)c2cccnc2SC)N2CCOCC2)cc1 (stereo unspecified) | -1.39%
CCN(CC(=O)Nc1ccccc1OC)C(=O)CC1CC2CCC1C2 (stereo unspecified) | 7.82% (active)
CSC1=NCCN1C(=O)Cc1cccc2ccccc12 | -1.62%
Cc1cccc(NC(=O)CSc2nnc(CCCCCNC(=O)OC(C)(C)C)o2)c1C | -0.45%
O=C(O)CC(CC(=O)N1CCOCC1)c1ccccc1 (stereo unspecified) | -2.3%
